The record followed here is PubChem BioAssay AID1259415 (National Center for Advancing Translational Sciences (NCATS), 2018).

Several values for one entry are separate records, joined by “and”; a condition that tells them apart may be missing. Equal entries are not always repeated. The whole screen tested about 410,000 compounds, of which about 18,000 (4.4%) were called active. Inconclusive results (about 7%) are left out. This excerpt belongs to a sample that is enriched for actives. A number with no mark means an inactive call. Rule as the data show it: active = activity change below about -60%; inconclusive = no clear call, values can overlap the other calls; inactive = above about -39%.
% is scaled to controls: 0 for no effect and ±100 for the full control effect.

The nature of the experiment: qHTS Assay for inhibitors of the human cytomegalovirus (HCMV). Conditions: HFF cells, HCMV-luciferase reporter, 72 h; at 57.5 µM; active compounds read low. In short, it runs like this: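 Luciferase read-out from HCMV-luciferase-infected HFFs (MOI 1 PFU/cell) 72 h post infection at 37C; compounds added after 16 h cell attachment; activity normalized between buffer-only basal and Salinomycin (10uM) inhibitor controls.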
As for `CC(C)c1nnc(NC(=O)COC(=O)/C=C/c2ccc([N+](=O)[O-])cc2)s1`, the activity change, negative = inhibition is 28.8%.

For the molecule `Cc1nc(NC(=O)C2CCCCC2)sc1C`, the activity change, negative = inhibition is 62.5%.

Regarding `COc1ccc(C(=O)OCC(=O)NCC2CCCO2)cc1[N+](=O)[O-]` (stereo not drawn), the activity change, negative = inhibition was 15.2%.

For the molecule `O=S(=O)(c1ccc2nc(NCc3ccccc3Cl)ccc2c1)N1CCCCC1`, the activity change, negative = inhibition is -22.2%.

In the case of `S=C(Nc1ccc(Br)cc1Cl)NC1CCN(Cc2ccccc2)CC1`, the activity change, negative = inhibition is -84.5% (active).

On to `S=c1[nH]nc(CSCc2ccc(Cl)cc2Cl)n1-c1ccccc1`, for which the activity change, negative = inhibition was -18.3%.

Consider `C=C(C)C(=O)O[C@H]1C/C(C)=C\C(=O)/C=C(\C)[C@H](O)[C@@H]2OC(=O)C(=C)[C@@H]21`, for which the activity change, negative = inhibition is -98.8% (active).

As to `C[C@]12CC[C@H](O)CC1=CCC1C2CC[C@@]2(C)C1CC[C@@H]2NC(=O)CCC(=O)O` (stereo partly drawn), the activity change, negative = inhibition was -2.14%.

With `O=C(Nc1cc(C(F)(F)F)ccc1Cl)c1nc2ccccc2nc1N1CCCCC1`, the activity change, negative = inhibition was 10.2%.

In the case of `CC(C)(C)OC(=O)N1CCC(c2c(C(=O)NCCc3ccsc3)cnn2-c2ccc(F)cc2F)CC1`, the activity change, negative = inhibition is 0%.

For the molecule `CCOC(=O)C1CCCN(C(=O)c2sc3nc(C)nc(N4CCOCC4)c3c2C)C1` (stereo not drawn), the activity change, negative = inhibition was -14%.

With `COc1ccccc1CCNS(=O)(=O)c1cn(C)nc1C`, the activity change, negative = inhibition was -2.46%.

On to `CCN(CC)S(=O)(=O)c1cc([N+](=O)[O-])ccc1N=Nc1c(O)n(C)c2ccccc12`, for which the activity change, negative = inhibition is -37.9%.

For the molecule `CCn1c(C)c(C)c2cc(C(=O)N3CCN(c4cccc(C)c4C)CC3)ccc21`, the activity change, negative = inhibition is 0% and 13.6%.

Turning to `COC(=O)c1c(NC(=O)c2ccc(S(=O)(=O)N3CCOCC3)cc2)sc2c1CCN(C(C)C)C2`, the activity change, negative = inhibition is -4.29%.

As for `COc1ccc(C2(Nc3cccc(F)c3)C(=O)c3ccccc3C2=O)cc1`, the activity change, negative = inhibition was 3.54%.

Take `CCN(C(=O)c1cc([N+](=O)[O-])ccc1NCc1cccnc1)c1ccccc1`: the activity change, negative = inhibition was -61.2% (active).

Consider `Cc1ccc(CCNC(=O)c2ccc3c(c2)nc2n3CCC(C)C2)cc1` (stereo not drawn), for which the activity change, negative = inhibition is 14.9%.

As for `COc1ccc(-n2c(=O)c3ccccc3n(Cc3ccccc3Cl)c2=O)cc1`, the activity change, negative = inhibition was 7.59%.

Take `Cc1nc(SCC(=O)NC2CCCC2)[nH]c(=O)c1C`: the activity change, negative = inhibition is -10.8%.

For the molecule `CC(=O)c1sc(N2C(=O)c3oc4ccccc4c(=O)c3C2c2ccc(C)cc2)nc1C` (stereo not drawn), the activity change, negative = inhibition was 24.4%.

In the case of `C/C(CC(C)C)=N\Oc1nc(C)cc(C)n1`, the activity change, negative = inhibition was -62.7% (active).

With `Cc1c2cnn(-c3ccccc3)c(=O)c2c(C)n1C(C)C(=O)Nc1ccc(Br)cc1F` (stereo not drawn), the activity change, negative = inhibition is -30.3%.

In the case of `COc1ccc(OC)c(NC(=O)Cn2c(=O)n(Cc3ccccc3)c(=O)c3ccccc32)c1`, the activity change, negative = inhibition was -3.04%.

For `COCc1c(C(=O)N/N=C/C2CC=CCC2)nnn1-c1nonc1N` (stereo not drawn), the activity change, negative = inhibition was 65.4%.

For the molecule `CCOC(=O)C1CCN(c2ncnc3c2c(-c2ccccc2)cn3-c2ccc(C)cc2)CC1`, the activity change, negative = inhibition was -37.8%.

Regarding `COc1ccc(S(=O)(=O)N2CCN(c3ncnc4c(-c5ccccc5)nsc34)CC2)cc1`, the activity change, negative = inhibition is 3.62%.

Regarding `Cc1[nH]c2ccccc2c1C(=O)C(=O)NCc1nnnn1-c1cccc(F)c1`, the activity change, negative = inhibition was -19%.

Consider `O=C(CSc1nc2c(c(=O)[nH]1)CN(Cc1ccc(F)cc1)CC2)Nc1ccccc1Cl`, for which the activity change, negative = inhibition is -10.3%.

Take `Cc1cc(=O)n(C)c(=O)n1CCCNc1ccccc1`: the activity change, negative = inhibition was -33.2%.

For `O[C@H]1C[C@H](c2ccc(Cl)cc2)N(Cc2cccs2)C[C@@H]1n1cc(C2CC2)nn1`, the activity change, negative = inhibition was 15%.

Turning to `Cc1ccc(S(=O)(=O)NCC(=O)OCC(=O)N2CCc3ccccc32)cc1`, the activity change, negative = inhibition is -5.73%.

Regarding `COC(=O)c1ccc(-c2nc3cc(NC(C)=O)ccc3o2)cc1`, the activity change, negative = inhibition is 13.5%.

For the molecule `COC(=O)[C@]12CCCCC=C1N(Cc1cccc3ccccc13)C(=O)[C@H](CC(=O)N1CCOCC1)C2`, the activity change, negative = inhibition is 12.2%.

As for `Cc1cc(C)cc(NS(=O)(=O)c2ccc(Oc3ncc(C(F)(F)F)cc3Cl)cc2)c1`, the activity change, negative = inhibition is -17.1%.

On to `C=CCn1c(SCC(N)=O)nnc1-c1cc2c(s1)CCC(CC)C2` (stereo not drawn), for which the activity change, negative = inhibition is -11.3%.

For the molecule `O=C(CCc1nc(CN2CCN(S(=O)(=O)c3ccc(Br)cc3)CC2)no1)N1CCCCC1`, the activity change, negative = inhibition was 20.2%.

Take `CCN1CCC(N(Cc2ccc(F)cc2)C(=O)Nc2cc(C)ccc2C)CC1`: the activity change, negative = inhibition is -23.7%.

On to `CCn1c(CN2CCC(C)CC2)nc2cc(NC(=O)c3ccccc3[N+](=O)[O-])ccc21`, for which the activity change, negative = inhibition is -37.4%.

For `Cc1ccc2c(c1)-c1c(cnn1CC(=O)Nc1ccccc1C#N)CO2`, the activity change, negative = inhibition was -27.6%.

With `O=[N+]([O-])c1ccc(C=Nc2ccc(Cl)cc2Cl)s1`, the activity change, negative = inhibition was -103% (active).

With `CN(C)CCNC(=O)c1cccc(-c2cnc3c(NC=O)cc(-c4cccc(C(F)(F)F)c4)cn23)c1`, the activity change, negative = inhibition was -61.3% (active).

In the case of `COc1ccccc1NC(=O)C1=C(C)Nc2ncnn2C1c1sccc1C` (stereo not drawn), the activity change, negative = inhibition was 18%.

Take `O=C(Nc1ccc2ccccc2c1)Nc1ccc2snnc2c1`: the activity change, negative = inhibition is -97.2% (active).

With `Cc1ccc(/C=C(\C#N)C(=O)Nc2cc(C)ccc2C)cc1`, the activity change, negative = inhibition was -15.9%.

In the case of `COc1ccc(NC(C)=O)cc1NC(=O)CN1CCN(c2ccc(F)cc2)CC1`, the activity change, negative = inhibition is -5.69%.

`CN(C(=O)CCN1C(=O)/C(=C/c2ccccc2F)SC1=S)C1CCS(=O)(=O)C1` (stereo not drawn): the activity change, negative = inhibition is -63.4% (active).

For the molecule `COc1ccc2[nH]c3c(c2c1)CCN1C(=O)C(CC(=O)NCc2cccc(C(F)(F)F)c2)C[C@H](C(=O)N2CCOCC2)[C@@]31C` (stereo partly drawn), the activity change, negative = inhibition is -2.74%.

Regarding `O=C(NNS(=O)(=O)c1ccccc1)c1cnn(-c2ccc(Cl)cc2)c1C(F)(F)F`, the activity change, negative = inhibition is 2.04%.

Regarding `O=C(CSc1nnc(-c2ccncc2)n1-c1ccccc1)Nc1ccc(Cl)c(Cl)c1`, the activity change, negative = inhibition was -5.77%.

Take `COc1ccc(C(=O)Nc2cc(S(=O)(=O)N3CCCC3)ccc2Cl)cc1`: the activity change, negative = inhibition was -31.9%.

For `CCN(CC)C(=O)CSC1c2ccccc2C(=O)N1c1ccccc1` (stereo not drawn), the activity change, negative = inhibition was -6.4%.

For the molecule `COc1ccc(-c2csc(NC3OC(=O)c4ccccc43)n2)cc1` (stereo not drawn), the activity change, negative = inhibition was -107% (active).

For the molecule `COc1ccccc1N(C)S(=O)(=O)c1ccc(C(=O)N2CCC(C(N)=O)CC2)cc1`, the activity change, negative = inhibition is 63.1%.

In the case of `O=C(NCC(c1ccc2c(c1)OCO2)N1CCN(c2ccccc2)CC1)C(=O)Nc1ccccc1F` (stereo not drawn), the activity change, negative = inhibition is 9.73%.

Regarding `O=C(NCc1ccco1)O[C@H]1CC[C@@]23CCCN2C(=O)CCC[C@H]3[C@H]1Cc1ccccc1`, the activity change, negative = inhibition is 13.9%.

Take `Cc1ccc2oc3c(c(=O)c2c1)C(c1ccc([N+](=O)[O-])cc1)N(CCCN1CCOCC1)C3=O` (stereo not drawn): the activity change, negative = inhibition was 40.9%.

Regarding `COc1ccc2c(c1)C(C)=CC(C)(C)N2C(=O)CNCc1ccc2c(c1)OCO2`, the activity change, negative = inhibition is -9.9%.

For `CCOC(=O)c1ccc(NC(=O)C2CC(=O)NC(=Nc3ccc(C)c(C)c3)S2)cc1` (stereo not drawn), the activity change, negative = inhibition was -14.2%.

Take `O=C1CCN(CCCc2ccccc2)CCN1CCO`: the activity change, negative = inhibition was -6.21%.

For the molecule `CC(=O)Nc1ccc(-c2ccnc3c2CC(C(=O)NC(C)C)O3)cc1` (stereo not drawn), the activity change, negative = inhibition is -16.6%.

For `O=C(c1ccc2c(c1)N(Cc1ccc(Cl)cc1)C(=O)c1ccccc1S2(=O)=O)N1CCCCC1`, the activity change, negative = inhibition is -15.9%.

Regarding `Cc1ccc2nc(-c3ccc(Br)cc3)cn2c1`, the activity change, negative = inhibition is -89.7% (active).

As for `COc1ccc(C(=O)N2CCCCC2C(=O)Nc2ccc(-n3nc(C)cc3C)cc2)o1` (stereo not drawn), the activity change, negative = inhibition is 7.64%.

Consider `CCC(=O)/C=C1\Sc2ccccc2N1CC`, for which the activity change, negative = inhibition was -68.7% (active).

On to `CC(=O)Nc1ccc(S(=O)(=O)N(C)CC(=O)NCCC2=CCCCC2)cc1`, for which the activity change, negative = inhibition is -7.2%.

For the molecule `Cc1cccc(CNC(=O)c2cnc3sc(N4CCCCC4)nn3c2=O)c1`, the activity change, negative = inhibition was 27.1%.

For `NC(=O)c1ccc(NC(=O)COC(=O)C(Cc2ccccc2)NC(=O)c2ccccc2)cc1` (stereo not drawn), the activity change, negative = inhibition was 10.9%.

For the molecule `Cc1ccc2c(=O)c(C(=O)c3ccc(Cl)cc3)cn(CC(=O)NC3CCCCC3)c2n1`, the activity change, negative = inhibition is -0.369%.

With `O=C(CSc1nc2nccnc2c(=O)n1Cc1cccs1)Nc1ccccc1F`, the activity change, negative = inhibition was -31.3%.

As for `COc1ccccc1-c1nnc(C2CCN(C(=O)c3ccc(Cl)cc3)CC2)o1`, the activity change, negative = inhibition is -8.12%.

Consider `C/C(=N\NC(=O)COc1c(C)cccc1C)c1cccs1`, for which the activity change, negative = inhibition is -1.76%.

As for `Cc1ccc(C(=O)Nc2nc(-c3ccccc3)ns2)cc1`, the activity change, negative = inhibition is 27%.

Consider `COc1ccccc1OCCC(=O)OCC(=O)NCc1ccccc1`, for which the activity change, negative = inhibition is 14.2%.

Turning to `O=C(NC1=CC(=O)c2ccccc2C1=O)c1ccccc1`, the activity change, negative = inhibition is -66.1% (active).

Turning to `CCn1c(-c2cc(OC)ccc2OC)csc1=Nc1c(C)n(C)n(-c2ccccc2)c1=O`, the activity change, negative = inhibition is -25.8%.

Consider `Cc1c(CCNC(=O)c2ccc(C(F)(F)F)cc2)sc2nc(-c3ccc(F)cc3)nn12`, for which the activity change, negative = inhibition is 33.8%.

As to `O=C(c1cncc(Br)c1)N1CCN(c2ccc([N+](=O)[O-])cc2)CC1`, the activity change, negative = inhibition is 25.9%.

As to `C/C(N)=C(/C#N)C(=O)COC(=O)CNS(=O)(=O)c1ccc(C)cc1`, the activity change, negative = inhibition was -80.1% (active).

For `C/C(=N\NC(=O)CNc1cccc2ccccc12)c1ccc(Br)s1`, the activity change, negative = inhibition was 21.2%.

In the case of `CCCc1ccc(-c2c(C)sc(NC(=O)c3ccnn3C)c2C#N)cc1`, the activity change, negative = inhibition is -97.3% (active).

In the case of `COc1cccc(/C=N/Nc2cc(C)nc(-c3ccccc3O)n2)c1O`, the activity change, negative = inhibition was -95.8% (active).

As for `Cc1cc(NC(=O)COC(=O)COc2ccc(Cl)cc2C)c([N+](=O)[O-])cc1C`, the activity change, negative = inhibition was 26.5%.

Take `Cc1nc(Nc2ccc3c(c2)OCCO3)c2nnn(Cc3ccccc3Cl)c2n1`: the activity change, negative = inhibition is -91.8% (active).

`O=C(OCc1nnc(-c2ccccc2)o1)c1cc(=O)[nH]c2ccccc12`: the activity change, negative = inhibition is -98.7% (active).

On to `CC(C)Oc1ccc(NC(=O)c2cc3ccccc3o2)cc1`, for which the activity change, negative = inhibition is 84.8%.

`COc1ccc(-c2[nH]c3c(c2-c2c(-n4cccc4)n(C)c(=O)n(C)c2=O)c(=O)n(C)c(=O)n3C)cc1`: the activity change, negative = inhibition was 12.5%.

For `CC(C)(C)c1nnc2sc(SCC(O)=C(C#N)c3nc4ccccc4[nH]3)nn2c1=O`, the activity change, negative = inhibition is -4.66%.
